# In the supplement of paper PMC13380429:
# Key:
# [1] = test system: Vero E6 infected with SARS-CoV-2; test: morphology score (similarity to uninfected cells); higher = more like uninfected cells; details: 24 h
# [2] = test system: Vero E6 infected with SARS-CoV-2; test: SARS-CoV-2 infection rate relative to infected DMSO; higher = more infection, active = 60 or less; details: 24 h
Compound,morphology score [1],SARS-CoV-2 infection rate [2]
CN(CCc1ccc(Cl)c(Cl)c1)CCN1CCCC1 (10 µM),0.355,74.5% (inactive)
NC(CO)C(=O)NNCc1ccc(O)c(O)c1O (configuration not stated) [benserazide] (10 µM),-0.102,96.5% (inactive)
Cc1c(C)c2c(c(C)c1OC(=O)CCC(=O)O)CC[C@@](C)(CCC[C@H](C)CCC[C@H](C)CCCC(C)C)O2 [D-alpha-tocopheryl-succinate] (10 µM),0.0385,101% (inactive)
C[C@@H]1CC[C@H]2[C@@H](C)C(=O)O[C@@H]3O[C@@]4(C)CC[C@@H]1[C@]32OO4 [artemisinin] (10 µM),-0.0301,106% (inactive)
O=c1[nH]c(=O)n([C@H]2C[C@H](O)[C@@H](CO)O2)cc1F [floxuridine] (0.833333 µM),-0.065,99% (inactive)
COc1ccc2cc1Oc1cc3c(cc1OC)CC[N+](C)(C)[C@H]3Cc1ccc(cc1)Oc1c(OC)c(OC)cc3c1[C@@H](C2)[N+](C)(C)CC3 [metocurine] (10 µM),0.103,104% (inactive)
